# Activity calls are given as the source filed them. Rule for the calls: active = hit-call score of the fitted dose curve at least 0.9, where 1 is the maximum; inactive = score below 0.9.
# Read-out: adenosine kinase (ADK) gene, ADK (gene 132)
# Experiment: LTEA_HepaRG_ADK: Life Technologies and Expression Analysis (LTEA) Assay for adenosine kinase (ADK) gene using HepaRG (AID 2283471)
# Details: mRNA level, 48 h; actives raise or lower the signal
# Experimental: LTEA_HepaRG is a cell based, multiplexed-readout assay that uses HepaRG, a human liver cell line, with measurements taken at 48 hours after chemical dosing on a 96-well plate.LTEA_HepaRG_ADK is one of 102 assay component(s) measured in the LTEA HepaRG cell culture assay. It is a marker of Steatosis.Data from the assay component LTEA_HepaRG_ADK was analyzed into 1 endpoint. This assay endpoint, LTEA_HepaRG_ADK, was analyzed with bidirectional fitting relative to DMSO as the negative control and baseline of activity. Using a type of inducible reporter, measures of mRNA induction for gain or loss-of-signal activity can be used to understand regulation of transcription factor activity. To generalize the intended target to other relatable targets, this assay endpoint is annotated to the kinase intended target family, where the subfamily is steatosis.
# A total of 1060 chemcials from the ToxCast library were tested in eight-point concentration-response experiments. Cell culture and cytotoxicity assays were conducted at Thermo Fisher Scientific's Custom Services facility (Madison, WI). A single lot of human HepaRG cells (Thermo Fisher Scientific, Frederick, MD) was used for the cell culture experiments. 96-well format collagen type I coated plates of human HepaRG cells were prepared using established methods. Briefly, cryopreserved HepaRG cells were thawed, plated at a density of approximately 100,000 cells/well in HepaRG Thaw, Plate, and General Purpose media (HPRG770, Thermo Fisher Scientific), and incubated for 48 hours. 0.5% DMSO was selected as vehicle control to balance the requisite need of DMSO in HepaRG cultures to maintain differentiation (for example, baseline metabolism, proportions of hepatocytes vs. cholangiocytes), while enabling further hepatic receptor pathway activation (for example, PXR and CAR) in response to chemical exposure. 48 hours after plating, the culture medium was replaced with HepaRG Serum-Free Incudtion Media. Cells were exposed to each test chemical in duplicate and maintained in CO2 incubators for another 48 hours. Chemical plates were thawed to room temperature and 200x concentrations of treatment groups were prepared. 8-point conentration-reponse curves were made with the highest exposure at 100 uM, followed by half-log dilutions, all in 0.5% DMSO. Each test plate contained variouse controls, induction positive controls (1mM phenobarbital), cytotoxicity positive controls ([…] aflatoxin B1), vehicle controls (0.5% DMSO), and total lysis controls (0.5% DMSO). Cell morphology images were taken using an Essen IncuCyte FLR automated microscope, with six 96-well plates imaged in about 24 minutes. Images were captured and exported and JPEG files. Spent culture media was transfered to black-well plates for the LDH assay, and remaining media was sorted at -80 C for later use. Cells were treated with RLT buffer and frozen until shipped for gene expression analysis. Total RNA was isolated from the cell suspension in 75 uL of Buffer RLT (Qiagen, Germantown, MD 20874) by Quintiles/Expression Analysis (Durham, NC) using a custom isolation procedure. Total RNA from each plate well was transferred to a preamplification plate. Fluidigm's 96.96 Dynamic ArrayTM (Fluidigm, Amsterdam, the Netherlands) technology was used for gene expression analyses by quantitative reverse transcription polymerase chain reaction (qRT-PCR, performed by Quintiles/Expression Analysis, Durham, NC)89. Standard TaqManTM Assays (Applied Biosystems/ThermoFisher Scientific, Foster City, CA) were used to assess the expression of 93 genes selected based on their selectivity and sensitivity to important hepatic receptors known to be modulated by environmental chemicals; importance in human hepatocyte functionality; and hepatotoxicity. […]
Compound,outcome,AC50
CCOP(=S)(OCC)Oc1nc(Cl)c(Cl)cc1Cl,inactive,–
O=C(O)C(Cl)(Cl)Cl,inactive,–
O=C(O)C(F)(F)C(F)(F)C(F)(F)C(F)(F)C(F)(F)C(F)(F)C(F)(F)C(F)(F)C(F)(F)C(F)(F)F,inactive,–
Cn1sc(Cl)cc1=O,inactive,–
CCC(C)(C)c1ccc(O)c(C(C)(C)CC)c1,inactive,–
C[C@]12CCC(=O)C[C@@H]1CC[C@@H]1[C@@H]2CC[C@]2(C)[C@@H](O)CC[C@@H]12,inactive,–
O=C1C2(Cl)C3(Cl)C4(Cl)C(Cl)(Cl)C5(Cl)C3(Cl)C1(Cl)C5(Cl)C24Cl (stereo unspecified),inactive,–
CCOP(=S)(OCC)SCSP(=S)(OCC)OCC,–,0.106 µM (active)
CC(=O)[O][Hg][c]1ccccc1,–,31.5 µM (active)
O=c1[nH]c(=O)[nH]c(=O)[nH]1,inactive,–
C[C@@H]1C[C@@H]([C@H](O)CC2CC(=O)NC(=O)C2)C(=O)[C@@H](C)C1,–,81.2 µM (active)
CC(C)(OO)c1ccccc1,inactive,–
CCCCCCCCc1ccc(O)cc1,inactive,–
CC12CC1(C)C(=O)N(c1cc(Cl)cc(Cl)c1)C2=O (stereo unspecified),inactive,–
Oc1cccc2cccnc12,inactive,–
ClC1(Cl)C2(Cl)C3(Cl)C4(Cl)C(Cl)(Cl)C5(Cl)C3(Cl)C1(Cl)C5(Cl)C24Cl (stereo unspecified),inactive,–

Compound,outcome,AC50
CCC(=O)C(CC(C)N(C)C)(c1ccccc1)c1ccccc1 (stereo unspecified),inactive,–
C=CC(=O)OCCCCCC(C)C,inactive,–
CN(C)N=O,inactive,–
COc1cc(-c2ccc(N)c(OC)c2)ccc1N,inactive,–
CC(C)(c1ccccc1)c1ccc(O)c(C(C)(C)c2ccccc2)c1,inactive,–
CCN1CCC2(CC1)COc1cc3c(cc12)N(C(=O)c1ccc(-c2ccc(-c4nnc(C)o4)cc2C)cc1)CC3,–,21.3 µM (active)
ClCC(Cl)CCl,inactive,–
C=C(C)C(=O)[O][Sn]([CH2]CCC)([CH2]CCC)[CH2]CCC,inactive,–
NC(=O)O,inactive,–
O=[N+]([O-])c1ccc(O)c([N+](=O)[O-])c1,–,13.3 µM (active)
O=C(Nc1ccc2[nH]ccc2c1)c1cc2cc(F)ccc2n1Cc1cccc(F)c1,inactive,–
O=C(O)C(F)(F)C(F)(F)C(F)(F)C(F)(F)C(F)(F)C(F)(F)F,inactive,–
CC(C)(C)CC(C)(C)c1ccc(O)cc1,inactive,–
CC(C)(C)c1cc(O)ccc1O,inactive,–
Cc1ccccc1N,inactive,–

# Reference: PubChem BioAssay (EPA / NIEHS)
